In PubChem BioAssay AID623996 (NMMLSC, 2012):
Entries with a potency or affinity are not part of this list. The source made the active and inactive calls.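 How the source made its calls: active means fitted concentration giving half the maximal Nile Red retention below 100 µM; inactive means the rest.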

Biological target: Multidrug resistance protein CDR1 (Candida albicans) (UniProt P43071)
Experiment: Candida albicans Cdr1 pump inhibition curves – singleplex, Cherry Pick2 set, dose response (AID 623996)
Conditions: S. cerevisiae AD/CaCDR1, Nile Red efflux inhibition, flow cytometry; series mostly up to 100 µM; efflux inhibition response: at the top concentration

Chain of Multidrug resistance protein CDR1 (Candida albicans) (P43071 whole entry, looked up): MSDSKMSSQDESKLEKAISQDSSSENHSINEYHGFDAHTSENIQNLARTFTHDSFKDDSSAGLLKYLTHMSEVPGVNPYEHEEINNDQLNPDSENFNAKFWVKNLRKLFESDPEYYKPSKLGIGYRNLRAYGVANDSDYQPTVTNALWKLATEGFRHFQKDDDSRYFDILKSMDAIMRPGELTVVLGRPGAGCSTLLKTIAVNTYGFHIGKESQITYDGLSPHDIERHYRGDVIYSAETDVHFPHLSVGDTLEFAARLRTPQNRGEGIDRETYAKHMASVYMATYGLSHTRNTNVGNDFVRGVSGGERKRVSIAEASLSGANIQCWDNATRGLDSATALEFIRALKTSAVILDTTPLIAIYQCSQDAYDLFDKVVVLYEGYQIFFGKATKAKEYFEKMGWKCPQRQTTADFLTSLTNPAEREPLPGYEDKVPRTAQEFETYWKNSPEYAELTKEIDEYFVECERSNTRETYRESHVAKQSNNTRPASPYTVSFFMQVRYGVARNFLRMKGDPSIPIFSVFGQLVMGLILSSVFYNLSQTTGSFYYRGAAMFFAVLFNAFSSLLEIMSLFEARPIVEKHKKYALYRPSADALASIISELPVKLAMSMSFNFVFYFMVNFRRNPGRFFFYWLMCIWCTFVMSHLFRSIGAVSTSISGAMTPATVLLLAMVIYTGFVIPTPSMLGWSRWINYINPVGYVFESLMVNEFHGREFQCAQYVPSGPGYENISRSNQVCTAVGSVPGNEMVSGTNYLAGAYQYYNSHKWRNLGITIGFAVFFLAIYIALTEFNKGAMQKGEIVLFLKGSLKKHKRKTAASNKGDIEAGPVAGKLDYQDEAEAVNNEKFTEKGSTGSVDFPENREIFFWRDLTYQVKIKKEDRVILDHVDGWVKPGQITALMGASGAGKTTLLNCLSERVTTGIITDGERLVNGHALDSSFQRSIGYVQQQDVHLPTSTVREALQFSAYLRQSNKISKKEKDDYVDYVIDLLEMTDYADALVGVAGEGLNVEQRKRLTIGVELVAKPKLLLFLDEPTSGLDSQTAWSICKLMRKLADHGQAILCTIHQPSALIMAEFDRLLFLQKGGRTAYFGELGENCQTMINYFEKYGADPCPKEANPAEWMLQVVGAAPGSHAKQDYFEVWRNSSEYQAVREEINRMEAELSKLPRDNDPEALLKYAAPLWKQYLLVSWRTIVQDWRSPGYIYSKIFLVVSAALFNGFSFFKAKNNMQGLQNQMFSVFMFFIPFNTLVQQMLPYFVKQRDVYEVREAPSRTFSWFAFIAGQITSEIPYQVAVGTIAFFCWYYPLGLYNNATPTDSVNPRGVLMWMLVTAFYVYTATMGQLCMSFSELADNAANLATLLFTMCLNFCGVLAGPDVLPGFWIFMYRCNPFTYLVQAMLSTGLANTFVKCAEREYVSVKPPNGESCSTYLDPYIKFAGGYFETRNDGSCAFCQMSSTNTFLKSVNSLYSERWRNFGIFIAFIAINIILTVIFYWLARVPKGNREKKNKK

Efflux inhibition response, inactive:
COc1ccc(OC)c2sc(NC(=O)c3ccc(Br)s3)nc12 -1.67%
Cc1ccc2sc(N(CCCN(C)C)C(=O)c3ccc(Br)s3)nc2c1C 2.11%
CCOc1cccc2sc(NC(=O)c3ccc(Br)s3)nc12 -1.5%
C[C@@]12C(=O)Nc3cc(F)c(F)cc3C(=O)N1[C@H]1c3cc(Cl)ccc3OC[C@@H]1[C@@H]2c1ccccc1 2.74%
O=C(C1CCCN(c2ncnc3c2nc2n3CCCCC2)C1)N1CCN(c2ccccc2F)CC1 (stereo not given) -3.46%
O=C(C[n+]1cc(-c2ccc(Cl)cc2)n2c1CCC2)N1c2ccccc2Sc2ccccc21 -1.21%
COc1ccc(O)c(C(=O)c2cnc3c(c2)CN(C)C(=O)N3)c1 0.22%
COc1cc(OC)c2ccc(=O)oc2c1C(CCN1CCCCC1)c1ccc(N(C)C)cc1 (stereo not given) 2.07%
CCCCCCCCCC[N+](C)(C)CC/C=C1/c2ccccc2Sc2ccc(Cl)cc21 164%
COc1cc(OC)c2ccc(=O)oc2c1C(CCN1CCCC1)c1ccc(N(C)C)cc1 (stereo not given) -1.94%
NS(=O)(=O)c1ccc(N2N=C(c3ccc(Br)cc3)CC2c2ccc(F)cc2)cc1 (stereo not given) -3.7%
NS(=O)(=O)c1ccc(N2N=C(c3ccccc3)CC2c2ccc(F)cc2)cc1 (stereo not given) 2.86%
O=C(CSc1nnc(Cc2cccs2)n1Cc1ccco1)Nc1ccc(Br)cc1 -1.77%
CCC(Cc1ccccc1)OC(=O)c1ccccc1C(=O)O (stereo not given) -2.73%
COc1ccc(N2CCN(C(=O)C3CCCN(c4ncnc5c4nc4n5CCCCC4)C3)CC2)cc1 (stereo not given) -3.49%
Cc1ccc2c(c1)[C@H]1[C@H](CO2)[C@H](c2ccccc2)[C@]2(C)C(=O)Nc3cc(F)c(F)cc3C(=O)N12 -1.06%
COc1ccc(C2CC(c3cccc(OC)c3)=NN2c2ccc(S(N)(=O)=O)cc2)cc1 (stereo not given) 1.19%
CCCCNC(=O)C1CCC(CNc2nc(=S)[nH]c3ccccc23)CC1 (stereo not given) 0.84%
Cc1ccc(N2CCN(C(=O)C3CCCN(c4ncnc5c4nc4n5CCCCC4)C3)CC2)c(C)c1 (stereo not given) -0.74%
Cc1ccc(CNC(=O)C2CCC(CNc3nc(=S)[nH]c4ccccc34)CC2)cc1 (stereo not given) -0.52%
COc1ccc(CNC(=O)C(C#N)c2nc3ccccc3nc2N2CCCC2)cc1 (stereo not given) -3.36%
Cc1ccc(C2CC(c3ccccc3)=NN2c2ccc(S(N)(=O)=O)cc2)cc1 (stereo not given) -0.8%
O=C(c1ccoc1)N1CCC2(CC1)Oc1ccc(F)cc1C(=O)C21CC(c2ccc(Cl)cc2)=NO1 (stereo not given) 98.9%
OCCN1CCN(CC/C=C2/c3ccccc3Sc3ccc(C(F)(F)F)cc32)CC1 2.54%
NC1=NC[C@H](Cc2ccc(O)cc2)N1CCCCC1CCCCC1 -0.35%
COc1ccc(CCOC(=O)c2ccc(N)c([N+](=O)[O-])c2)cc1 2.25%
NS(=O)(=O)c1ccc(N2N=C(c3ccccc3)CC2c2ccc(Br)cc2)cc1 (stereo not given) -0.8%
O=C(CSc1nnc(Cc2cccs2)n1Cc1ccco1)Nc1cccc(Cl)c1 -3.15%
COc1ccc(C(=O)OCCc2ccc(O)cc2)cc1 -2.8%

outcome, inactive:
COc1ccc(CNC(=O)C(C#N)c2nc3ccccc3nc2N2CCN(C)CC2)cc1 (stereo not given)
